Assay results published in PubChem BioAssay (NCI).
The panel holds about 79,000 compounds, 15% with a hit somewhere; the sample as a whole holds those more often. Unmarked numbers belong to inactive results. Calls of active or inactive are those of the source. Cut-off read from the data, not from the text of the source: active = growth inhibition above about 70%; inactive = the rest.

Assays:
[1] = NCI Yeast Anticancer Drug Screen. Data for the rad50 strain (AID 155);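 note: 0% = growth of vehicle-only cultures of the same strain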; conditions: S. cerevisiae rad50 strain growth inhibition, hits give high values
How it was run: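 Growth of the mutant yeast was measured after compound exposure and referenced to vehicle-treated cultures.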

[2] = NCI Yeast Anticancer Drug Screen. Data for the mec2-1 strain (AID 157); conditions: S. cerevisiae mec2-1 strain, hits give high values
How it was run: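 Each compound was tested on mec2-1 yeast, a strain altered in DNA damage repair or cell cycle control. Growth inhibition is reported relative to vehicle.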

[3] = NCI Yeast Anticancer Drug Screen. Data for the sgs1 mgt1 strain (AID 161);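 note: 0% = growth of cultures given vehicle only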; conditions: S. cerevisiae sgs1 mgt1 strain, hits give high values
How it was run: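 Test agents were incubated with a DNA-repair-mutant yeast strain. Growth was then read and compared against vehicle-treated controls.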

[4] = NCI Yeast Anticancer Drug Screen. Data for the cln2 rad14 strain (AID 165);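 note: 0% = growth equal to vehicle treated cultures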; conditions: S. cerevisiae cln2 rad14 strain, hits give high values
How it was run: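 Test compounds were added to cln2 rad14 yeast cultures; inhibition of growth was then determined by comparison with vehicle treatment.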

[5] = NCI Yeast Anticancer Drug Screen. Data for the bub3 strain (AID 167); conditions: S. cerevisiae bub3 mutant strain, hits give high values
How it was run: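 Whole-cell yeast assay. The mutant strain was incubated with compounds, and growth inhibition was determined by comparison with vehicle-treated cells.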

[6] = NCI Yeast Anticancer Drug Screen. Data for the mlh1 rad18 strain (AID 175); conditions: S. cerevisiae mlh1 rad18 strain growth inhibition, hits give high values
How it was run: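 Inhibition values reflect reduced growth of mutant yeast versus vehicle-treated controls following compound exposure; the mutations affect DNA damage repair.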

[7] = at 5.0 µM (retest, dose inferred, filed as 0.5)
[8] = at 50.0 µM (retest, dose inferred, filed as 5.0)

Compound	growth inhibition [1, 7]	growth inhibition [1, 8]	growth inhibition ([1]; at 50.0 µM)	growth inhibition [2, 7]	growth inhibition [2, 8]	growth inhibition ([2]; at 50.0 µM)	growth inhibition [3, 7]	growth inhibition [3, 8]	growth inhibition ([3]; at 50.0 µM)	growth inhibition [4, 7]	growth inhibition [4, 8]	growth inhibition ([4]; at 50.0 µM)	growth inhibition [5, 7]	growth inhibition [5, 8]	growth inhibition ([5]; at 50.0 µM)	growth inhibition [6, 7]	growth inhibition [6, 8]	growth inhibition ([6]; at 50.0 µM)
CC(=O)OCC1OC(OC(C)=O)C(On2nnc3c(-c4ccccc4)c(C)nn32)C(OC(C)=O)C1OC(C)=O (configuration not stated)	0%	54%	61.5%	-1%	71% (active)	35.8%	2%	76% (active)	47.8%	1%	52%	41.1%	-1%	59%	16.1%	-3%	58%	36.2%
CC1CCC(C(C)C2C(O)CC3C4CC=C5CC(O)CCC5(C)C4CCC32C)NC1 (configuration not stated)	-23%	81% (active)	66.8%	1%	18%	25.1%	12%	96% (active)	88.5% (active)	3%	23%	23.8%	-1%	70% (active)	10.9%	10%	54%	57.5%
Cc1cccc(C)c1N1C(=O)C(=O)C(c2nc3ccccc3s2)/C(=N/NC(=O)c2ccccc2O)C1=O (configuration not stated)	26%	26%	71.9% (active)	16%	16%	56.2%	26%	26%	48.9%	21%	21%	69.5%	19%	19%	66%	34%	34%	48.5%
CSc1nc(=S)c2[nH]c(C)nc2[nH]1	0%	4%	93.3% (active)	-2%	-3%	99.6% (active)	0%	1%	99.2% (active)	-3%	6%	98.5% (active)	-1%	-6%	99.6% (active)	1%	3%	97.5% (active)
CCc1cc2c([nH]c3ccccc32)c(C)c1CCN(C)C	-1%	23%	35.1%	4%	23%	3.65%	3%	46%	1.45%	-11%	24%	-14.6%	-9%	-5%	12.6%	-5%	43%	69.8%
c1ccc(NCCSc2nc3ccccc3s2)cc1	6%	44%	42.3%	9%	22%	27.4%	2%	80% (active)	26%	-21%	43%	8.55%	24%	70% (active)	81.6% (active)	8%	77% (active)	77.7% (active)
COC(=O)c1cc(C)c2sc3ccccc3c2c1C	-13%	29%	73.1% (active)	-8%	23%	5.3%	-7%	51%	75.2% (active)	-8%	16%	-24.1%	-21%	21%	31.4%	-3%	38%	61.5%
CC(C)OC(=O)c1ccc(NCc2cc(O)ccc2O)cc1Cl	61%	99% (active)	89.8% (active)	41%	99% (active)	90.3% (active)	55%	99% (active)	91.6% (active)	63%	100% (active)	89.5% (active)	53%	100% (active)	88.9% (active)	49%	98% (active)	88% (active)
CC1CC(C)C(C)C(CO)C1 (configuration not stated)	8%	-3%	-22.4%	4%	-3%	-3.2%	-8%	-1%	-22.6%	-1%	-3%	40%	0%	4%	-0.05%	6%	-5%	-12.2%
